Results as given in PubChem BioAssay (NCI).
The panel holds about 83,000 compounds, 20% with a hit somewhere; the sample as a whole holds those more often.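 Growth was measured after 48 h exposure to one concentration of compound in 96-well plates. Values under 10 count as active.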 Active and inactive are the calls of the source.

What was measured:
Assay in all cases: NCI-60 one-dose screen, 48 h (100 = growth as untreated, 0 = no growth, -100 = all killed)
Settings in all cases: 10 µM unless noted
T-47D breast = system: T-47D breast
BT-549 breast = system: BT-549 breast
MDA-MB-435 melanoma = system: MDA-MB-435 melanoma
SW-620 colon = system: SW-620 colon
MCF7 breast = system: MCF7 breast
HCT-116 colon = system: HCT-116 colon
HCC-2998 colon = system: HCC-2998 colon
KM12 colon = system: KM12 colon

SMILES | growth (T-47D breast) | growth (BT-549 breast) | growth (MDA-MB-435 melanoma) | growth (SW-620 colon) | growth (MCF7 breast) | growth (HCT-116 colon) | growth (HCC-2998 colon) | growth (KM12 colon)
CCCCn1cnc2c(Sc3c([N+](=O)[O-])ncn3C)nc(N)nc21 | 74.1% (inactive) | 98.3% (inactive) | 102% (inactive) | 102% (inactive) | 91% (inactive) | 87.3% (inactive) | 113% (inactive) | 108% (inactive)
CC(O)CN1CC(O)=C(c2nc3ccccc3s2)C1=N (stereo not drawn) | 104% (inactive) | 109% (inactive) | 98.9% (inactive) | 108% (inactive) | 96.3% (inactive) | 109% (inactive) | 8.02% (active) | 117% (inactive)
COc1ccc(-c2cc(=O)c3c(OC)c4ccoc4cc3o2)cc1 | 87.2% (inactive) | 113% (inactive) | 89.6% (inactive) | 93.2% (inactive) | 98% (inactive) | 98% (inactive) | 106% (inactive) | 100% (inactive)
O=S(=O)(Nc1ccc(I)cc1F)c1ccc(-c2cnc(C3CC3)o2)cc1 | 52% (inactive) | 45.7% (inactive) | 2.11% (active) | 27.2% (inactive) | 27.9% (inactive) | 40.8% (inactive) | 76.9% (inactive) | 52.9% (inactive)
COc1ccc(Nc2cc(C)nc(N3CCN(c4ccnc5cc(Cl)ccc45)CC3)n2)cc1 | 7.42% (active) | 51.2% (inactive) | 2.27% (active) | 25.4% (inactive) | 9.32% (active) | 0.65% (active) | 41.2% (inactive) | 23.1% (inactive)
O=C1C=C(OCC=C(Cl)Cl)C(=O)c2ccccc21 | 38.9% (inactive) | 78.6% (inactive) | -55.7% (active) | 78.3% (inactive) | 26.6% (inactive) | 21.8% (inactive) | 112% (inactive) | 91% (inactive)
OCc1ccc(N2CCc3cccc(F)c3C2)cc1Cl | 1.88% [0.1 µM] (active) | 114% [0.1 µM] (inactive) | 111% [0.1 µM] (inactive) | 34.5% [0.1 µM] (inactive) | 12.8% [0.1 µM] (inactive) | 18.1% [0.1 µM] (inactive) | 81% [0.1 µM] (inactive) | 101% [0.1 µM] (inactive)
COc1cc(CNc2oc(-c3ccccc3)c(-c3ccccc3)c2C#N)cc(CN2CCN(C)CC2)c1O | 74% (inactive) | 76.4% (inactive) | 40.5% (inactive) | 31.8% (inactive) | 14.9% (inactive) | 36.7% (inactive) | 37.4% (inactive) | 66.7% (inactive)
Clc1ccc2nc3nc4ccc[nH]c4cc3c2c1 | 22% (inactive) | 97.7% (inactive) | 103% (inactive) | 102% (inactive) | 6.54% (active) | 96.9% (inactive) | 70.6% (inactive) | 63% (inactive)
N#Cc1nnn(-c2ccc(S(N)(=O)=O)cc2)c1NC(=O)CCl | 95.2% (inactive) | 97.1% (inactive) | 99.6% (inactive) | 102% (inactive) | 90.9% (inactive) | 94.6% (inactive) | 106% (inactive) | 94.9% (inactive)
COc1cc2c(cc1-c1c(C)noc1C)ncc1nc(C3CCCC3)n([C@H](C)COC(F)F)c12 | 29.7% (inactive) | 54.8% (inactive) | 32.4% (inactive) | 57.5% (inactive) | 19.9% (inactive) | 31% (inactive) | 43.3% (inactive) | 45.8% (inactive)
c1ccc(-c2c(-c3ccccc3)[n+](Cc3ccc4ccccc4c3)c(-c3ccc(-c4nc5ccccc5s4)cc3)n2Cc2ccc3ccccc3c2)cc1 | -78.2% (active) | -87.5% (active) | -76.9% (active) | -78.3% (active) | -65.5% (active) | -83.5% (active) | -93.8% (active) | -88.1% (active)
COc1ccc(CCNc2nc(SC)nc(-c3cccc([N+](=O)[O-])c3)c2C#N)cc1OC | 79.3% (inactive) | 42.2% (inactive) | 87.7% (inactive) | 92.9% (inactive) | 86.8% (inactive) | 82% (inactive) | 93.6% (inactive) | 99.1% (inactive)
CC[C@]1(O)C[C@@H]2CN(CCc3c([nH]c4ccccc34)[C@@](C(=O)OC)(c3cc4c(cc3OC)N(C)[C@H]3[C@@](O)(C(N)=O)[C@H](O)[C@]5(CC)[C@@H]6C[C@@H]6CN6CC[C@]43[C@@H]65)C2)C1 | 92.9% (inactive) | 11.5% (inactive) | -40% (active) | 26.7% (inactive) | 18.9% (inactive) | 6.89% (active) | 24.9% (inactive) | 11.9% (inactive)
OCCNc1nccc(N2CCN(c3ccnc4cc(Cl)ccc34)CC2)n1 | 69% (inactive) | 68.3% (inactive) | 7.31% (active) | 44.4% (inactive) | 34.2% (inactive) | 47.1% (inactive) | 86.4% (inactive) | 60.8% (inactive)
COc1cc2c(cc1-c1c(C)noc1C)ncc1nc(C3CCOCC3)n([C@H](C)COC(F)F)c12 | 46% (inactive) | 68.8% (inactive) | 40.6% (inactive) | 59% (inactive) | 19.2% (inactive) | 40.4% (inactive) | 47.7% (inactive) | 47% (inactive)

SMILES | growth (T-47D breast) | growth (BT-549 breast) | growth (MDA-MB-435 melanoma) | growth (SW-620 colon) | growth (MCF7 breast) | growth (HCT-116 colon) | growth (HCC-2998 colon) | growth (KM12 colon)
CC1=C(O)C(=O)C(C(C#N)(C#N)C(C#N)C#N)C1 (stereo not drawn) | 107% (inactive) | 95% (inactive) | 96.8% (inactive) | 102% (inactive) | 92.1% (inactive) | 102% (inactive) | 95.3% (inactive) | 97.7% (inactive)
C=C(C)C1CC(O)C2(C)CCCC3C2C1CC(C)C3(C)CC/C(C)=C/C(O)C1CCC(=O)c2c(OC)cc(OC)cc21 (stereo not drawn) | 37.2% (inactive) | 60.4% (inactive) | 41.7% (inactive) | 47.1% (inactive) | 30.1% (inactive) | 28.5% (inactive) | 76.9% (inactive) | 40.9% (inactive)
CCOC(=O)c1c(CN2CCN(C)CC2)nc2ccc(Cl)cc2c1-c1ccccc1 | 74.3% (inactive) | 58.5% (inactive) | 53.5% (inactive) | 94.8% (inactive) | 47.6% (inactive) | 63.7% (inactive) | -0.061% (active) | 76.2% (inactive)
Cc1nc2ccccc2n1C(=O)C[C@@H]1NC(=S)NC1=O | 96.7% (inactive) | 95.5% (inactive) | 97.8% (inactive) | 99.4% (inactive) | 93.9% (inactive) | 92.5% (inactive) | 102% (inactive) | 102% (inactive)
CC1=C[C@H]2c3c(c(O)c(O)c4oc5cc(O)ccc5c(=O)c34)[C@H](c3cc(O)c(O)c4oc5cc(O)ccc5c(=O)c34)[C@H]2C(C)(C)C1 | 18.1% (inactive) | 31.4% (inactive) | 20% (inactive) | 19.5% (inactive) | 15.4% (inactive) | 1.38% (active) | 75.4% (inactive) | 15% (inactive)
CC[N+](CC)=c1sc2c(s1)C(c1ccc(Cl)cc1)Oc1ccc(Cl)cc1-2 (stereo not drawn) | -2.38% (active) | 4.07% (active) | 2.5% (active) | 2.29% (active) | 4.58% (active) | 6.48% (active) | -15.1% (active) | -28.8% (active)
O=C(C(=O)c1ccc2c(c1)OCO2)c1ccc2c(c1)OCO2 | 113% (inactive) | 101% (inactive) | 114% (inactive) | 90.6% (inactive) | 102% (inactive) | 101% (inactive) | 114% (inactive) | 98.1% (inactive)
O=S(=O)(Nc1ccc(Cl)c(F)c1)c1ccc(-c2cnc(C3CC3)o2)cc1 | 27.8% (inactive) | 27.5% (inactive) | 3.28% (active) | 17.9% (inactive) | 13% (inactive) | 23.1% (inactive) | 41.5% (inactive) | 38.4% (inactive)
COc1cc(-c2nc3ccccc3[nH]2)ccc1OCC(=O)N=Nc1c(O)[nH]c2ccc(Cl)cc12 | -52% (active) | 9.87% (active) | -71.1% (active) | -67.8% (active) | -76.9% (active) | -83.6% (active) | -62.9% (active) | -87.2% (active)
Nc1n[nH]c2ccc([C@@H]3Nc4ccc5[nH]ncc5c4[C@H]4C5C=CC(C5)[C@@H]34)cc12 (stereo partly drawn) | 80% (inactive) | 3.98% (active) | -28.1% (active) | 22.8% (inactive) | 17.8% (inactive) | 6.63% (active) | 14.3% (inactive) | 10.4% (inactive)
CCCCn1c(-c2ccc(C(=O)O/N=C(\N)c3ccc4ccccc4c3)cc2)nc(-c2ccccc2)c1-c1ccccc1 | 46.2% (inactive) | 87.9% (inactive) | 85.1% (inactive) | 80.1% (inactive) | 61.2% (inactive) | 60.8% (inactive) | 95.8% (inactive) | 76.7% (inactive)
CC(=O)OCCC/C(=C/c1cc2ccccc2c2ccccc12)[N+](=O)[O-] | -66.7% (active) | -50% (active) | -36.2% (active) | -88.2% (active) | -87.8% (active) | -100% (active) | -99.5% (active) | -99.2% (active)
O=c1cc(CSc2nnc(SCc3cc(=O)oc4c3ccc3ccccc34)o2)c2ccc3ccccc3c2o1 | 78.6% (inactive) | 107% (inactive) | 112% (inactive) | 98.1% (inactive) | 93.7% (inactive) | 104% (inactive) | 101% (inactive) | 98.2% (inactive)
Cn1cc(-c2nonc2-c2c[nH]c3ccc(F)cc23)c2cccnc21 | 16.2% (inactive) | 93.1% (inactive) | 62.3% (inactive) | 97.3% (inactive) | 23.5% (inactive) | 90.9% (inactive) | 91.8% (inactive) | 67.4% (inactive)
COc1ccc(S(=O)(=O)N2CCCCCC2)cc1NC(=O)c1[nH]c(C)c2c1CCCCC2=O | 9.29% (active) | 42.2% (inactive) | 25.6% (inactive) | 60.8% (inactive) | 17.9% (inactive) | 23.8% (inactive) | 20.2% (inactive) | 32.8% (inactive)
